For 29 molecules, growth results are on record in the supplement of paper PMC9262897, “Low-cost anti-mycobacterial drug discovery using engineered E. coli” (Nature Communications, 2022).

Structures can show the parent of a compound that is named as a salt. ± gives the standard deviation of the averaged measurements.

The test system of the experiment is E. coli TESEC Mtb Asd. As to the kind of experiment: growth (OD600 after 10 h); higher = more growth (less inhibition). Particulars: arabinose induction (level): High; compound 0.1 mM; raw OD600 reference: median of DMSO wells 0.331, cell-free background 0.041. On the procedure: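 TESEC E. coli strains in which the native enzyme is deleted and replaced by arabinose-inducible Mtb Asd, DapB, CysH or TrpD, each grown in its selective medium. Strains were screened against the Prestwick library at 0.1 mM and 1% DMSO in 384-well format at low and high arabinose induction. Growth is read as OD600 after 10 h in triplicate.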
`CC(=O)Oc1cccc2c1C(=O)c1c(OC(C)=O)cc(C(=O)O)cc1C2=O` [Diacerein] showed a growth of 0.224 ± 0.019.

`COc1ccc(-c2cc(=S)ss2)cc1` [Anethole-trithione] showed a growth of 0.211 ± 0.018.

As for `O=C(O)Cc1ccccc1Nc1c(Cl)cccc1Cl` [Diclofenac sodium], the growth came out at 0.172 ± 0.014.

As for `CCN1CCC[C@H]1CNC(=O)c1c(O)c(Cl)cc(Cl)c1OC` [Raclopride], the growth worked out at 0.13 ± 0.013.

Take `COc1ccc(C[C@@H]2c3cc(OC)c(OC)cc3CC[N@+]2(C)CCC(=O)OCCCCCOC(=O)CC[N@@+]2(C)CCc3cc(OC)c(OC)cc3[C@H]2Cc2ccc(OC)c(OC)c2)cc1OC` [Cisatracurium besylate]: the growth came out at 0.307 ± 0.04.

`CN(C)CCOC(=O)C(c1ccccc1)C1(O)CCCC1` (centres undefined) [Cyclopentolate hydrochloride] showed a growth of 0.198 ± 0.013.

Molecule `CCCCOc1ccc(C(=O)CCN2CCCCC2)cc1` [Dyclonine hydrochloride] gave a growth of 0.269 ± 0.064.

For the molecule `CC[C@H]1OC(=O)[C@H](C)[C@@H](O[C@H]2C[C@@](C)(OC)[C@@H](O)[C@H](C)O2)[C@H](C)[C@@H](O[C@@H]2O[C@H](C)C[C@H](N(C)C)[C@H]2O)[C@](C)(O)C[C@@H](C)/C(=N\OCOCCOC)[C@H](C)[C@@H](O)[C@]1(C)O` [Roxithromycin], the growth is 0.0582 ± 0.0066.

With `CCOC(=O)O[C@]1(C(=O)OCCl)CC[C@H]2[C@@H]3CCC4=CC(=O)C=C[C@]4(C)[C@H]3[C@@H](O)C[C@@]21C` [Loteprednol etabonate], the growth came to 0.24 ± 0.019.

In turn, `c1ccc2c(CC3=NCCN3)cccc2c1` [Naphazoline hydrochloride] had a growth of 0.238 ± 0.042.

As for `O=C(N/N=C/c1ccc([N+](=O)[O-])o1)c1ccc(O)cc1` [Nifuroxazide], the growth came to 0.053 ± 0.00057.

With `COCCOC(=O)C1=C(C)NC(C)=C(C(=O)OC/C=C/c2ccccc2)C1c1cccc([N+](=O)[O-])c1` (centres undefined) [Cilnidipine], the growth stood at 0.187 ± 0.016.

`CCN(CC)CCOC(=O)c1ccc(N)cc1` [Procaine hydrochloride] showed a growth of 0.339 ± 0.035.

Molecule `COc1cccc(N(C)C(=S)Oc2ccc3c(c2)CCCC3)n1` [Liranaftate] yielded a growth of 0.297 ± 0.025.

`CC(C)(Sc1cc(C(C)(C)C)c(O)c(C(C)(C)C)c1)Sc1cc(C(C)(C)C)c(O)c(C(C)(C)C)c1` [Probucol] gave a growth of 0.344 ± 0.1.

Molecule `C[C@@H]1[C@H](O)[C@@H](C)/C=C/C=C/C=C/C=C/C=C/C=C/C=C/[C@H](O[C@@H]2O[C@H](C)[C@@H](O)[C@H](N)[C@@H]2O)C[C@@H]2O[C@](O)(C[C@@H](O)C[C@@H](O)[C@H](O)CC[C@@H](O)C[C@@H](O)CC(=O)O[C@H]1C)C[C@H](O)[C@H]2C(=O)O` [Amphotericin B] displayed a growth of 0.416 ± 0.042.

Molecule `C[C@@H](O)[C@H]1C(=O)N2C(C(=O)O)=C(S[C@@H]3CN[C@H](C(=O)N(C)C)C3)[C@H](C)[C@H]12` [Meropenem] yielded a growth of 0.138 ± 0.0038.

For the molecule `CC1CCc2cc(F)cc3c(=O)c(C(=O)O)cn1c23` (centres undefined) [Flumequine], the growth came to 0.059 ± 0.0029.

Turning to `O=C1CC2(CCCC2)CC(=O)N1CCCCN1CCN(c2ncccn2)CC1` [Buspirone hydrochloride], the growth is 0.337 ± 0.021.

As for `CC[C@]12CCCN3CCc4c(n(c5ccccc45)[C@@](O)(C(=O)OC)C1)[C@@H]32` [Vincamine], the growth was determined as 0.375 ± 0.011.

`N#CC(c1ccc(Cl)cc1)c1c(Cl)cc(-n2ncc(=O)[nH]c2=O)cc1Cl` (centres undefined) [Diclazuril]: the growth was 0.048 ± 0.0019.

Consider `CCOC(=O)[C@H](CCc1ccccc1)N[C@H]1CCc2ccccc2N(CC(=O)O)C1=O` [Benazepril HCl], for which the growth is 0.293 ± 0.042.

As to `C[C@H](CCC(=O)O)[C@H]1CC[C@H]2[C@@H]3[C@H](O)C[C@@H]4C[C@H](O)CC[C@]4(C)[C@H]3CC[C@]12C` [Chenodiol], the growth came to 0.216 ± 0.071.

`CC(=O)CC(c1ccccc1)c1c(O)c2ccccc2oc1=O` (centres undefined) [Warfarin] registered a growth of 0.351 ± 0.065.

With `O=C1CN(/N=C/c2ccc(-c3ccc([N+](=O)[O-])cc3)o2)C(=O)N1` [Dantrolene sodium salt], the growth was determined as 0.167 ± 0.014.

Turning to `Nc1nc2c(ncn2COC(CO)CO)c(=O)[nH]1` [Ganciclovir], the growth came to 0.314 ± 0.011.

Molecule `Cc1ccc(C(=O)c2cc(O)c(O)c([N+](=O)[O-])c2)cc1` [Tolcapone] had a growth of 0.0527 ± 0.0018.

Molecule `Fc1ccc([C@@H]2CCNC[C@H]2COc2ccc3c(c2)OCO3)cc1` [Paroxetine Hydrochloride] came in with a growth of 0.133 ± 0.0029.

Consider `COc1ccc(CN2CCN(C(c3ccc(F)cc3)c3ccc(F)cc3)CC2)c(OC)c1OC` [Lomerizine hydrochloride], for which the growth was determined as 0.0685 ± 0.0042.
